# The full list was thinned out, with hits kept by preference.
# IMPase inh: membrane-permeable compound that blocks inositol monophosphatase; P97697; CHO-M1 cells, IP1 accumulation, HTRF TR-FRET ratio; inhibition (IP1 accumulation), % at 46.1 µM; 120,000 tested, under 10 active; active means well fitted curve in the direction sought with a large enough effect in the signal ratio, not every such curve was filed as active; inconclusive means small, poorly fitted or top-dose-only effect, or a change in a side signal; inactive means no such curve, though single readings can be large or run the other way; the % refers to the signal ratio;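 further: cells stimulated with carbachol in lithium chloride buffer; plate controls were DMSO basal wells for no effect and reference inhibitor wells for full effect; higher means more IMPase inhibition seen as more IP1 and lower FRET ratio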
# Target sequence (P97697 whole entry, looked up): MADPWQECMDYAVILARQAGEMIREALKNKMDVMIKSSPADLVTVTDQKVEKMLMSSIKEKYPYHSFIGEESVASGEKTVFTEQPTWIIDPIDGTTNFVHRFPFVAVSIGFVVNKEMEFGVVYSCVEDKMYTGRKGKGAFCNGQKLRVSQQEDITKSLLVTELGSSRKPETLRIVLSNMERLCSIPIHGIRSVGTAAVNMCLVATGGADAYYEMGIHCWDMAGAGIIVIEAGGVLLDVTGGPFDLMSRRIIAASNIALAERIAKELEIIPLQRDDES
#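 CHO-M1, 2000 cells/well, cultured 16–30 h; cpd up to 46 uM; carbachol (50 uM solution, stimulation buffer w/ 50 mM LiCl, pH 7.4), 30 min 37C; IP-One TR-FRET, 10 min RT; Ex 320/Em 665, 620; Hill-fit AC50.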
# PNC inhibitor: blocks assembly of the perinucleolar compartment. PC3M PTB-GFP, PNC prevalence imaging, 16 h; hits give low values. activity change (PNC), negative = inhibition, % at 10 µM. hit rate 3.1% among 140,000. AID 2417;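 active means readout at or below -70, meaning at least 70% loss of cells showing the perinucleolar compartment, a nuclear body marking cancer cells; inconclusive means readout between -30 and a set limit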;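 further: plate controls were DMSO wells for no effect and camptothecin positive control wells for full effect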
#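 PC3M cells stably expressing PTB-GFP, 750–1000 cells/well, treated 16 h at 37 °C with compound (23 nl of library stock), in duplicate. After paraformaldehyde fixation and Hoechst stain, imaged at 20x; PNC prevalence scored by image analysis.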
# LMNA splice mod: modulators of lamin A splicing | AID 1487 | hit rate 0.01% among 200,000 | Potency, µM (doses to about 46.1 µM), for the others: at the highest dose ratio change, negative = inhibition, most hits filed as inhibitors | HeLa LMNA splicing GFP/RFP minigene ratio, 48 h; active means well fitted inhibition curve with a large enough effect in the signal ratio, with a control signal flat, not every such curve was filed as active; inconclusive means small, poorly fitted or top-dose-only effect, or effect the other way, or a change in a side signal; the % refers to the signal ratio; further: potency means the concentration at half of the fitted maximal effect
#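 Read-out is the ratio of GFP to DsRed2 object intensity, acquired by 488 nm laser-scanning cytometry on HeLa lamin A-EGFP minigene reporter cells. Compound incubation 48 hrs at 37 °C in Opti-MEM with 2% FBS; DMSO 0.5% final.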
# An asterisk follows results filed as active; ? = inconclusive; . = no result shown; [ ] = dose if it differs, or a comment. Unless noted, on the % scale 0 is the no-effect control and ±100 the full control effect.
SMILES,IMPase inh,PNC inhibitor,LMNA splice mod
CCOc1ccc(OCCSc2nc(-c3ccccc3)cc(=O)[nH]2)cc1,.,.,-14.8%[46 µM]
Nc1nc(CN2CCCCCC2)nc(Nc2ccccc2)n1,4.0,?,-10.4%
O=C(NCCc1ccccc1)C(=O)NCC(c1ccco1)S(=O)(=O)c1cccs1 (stereo not given),.,.,-3.4%[46 µM]
Cc1cccc(N2CCN(CCCNC(=O)c3sc4ncccc4c3-n3cccc3)CC2C)c1 (stereo not given),.,.,-4.7%[46 µM]
Nc1nc(-c2nonc2N)no1,.,.,-4.3%[46 µM]
Cc1ccc(C)n1N1C(=O)/C(=C\c2ccc(Cl)cc2)SC1=S,0.9,72.1,-4.3%
Cc1ccc(S(=O)(=O)CCSc2nc(C)cc(C(F)(F)F)c2C#N)cc1,-7.8,-118.9*,?
CCOC(=O)/C(=C\c1cccnc1)C(=O)c1cc(C(C)=O)c(Nc2ccccc2)s1,10.1,-111.4*,?
COc1ccccc1C1CC(c2ccc(C)cc2)Nc2ncnn21 (stereo not given),4.6,9.9,-11.8%
CCOC(=O)Cn1nnc(-c2cccc(OC)c2)n1,3.3,?,-5.4%
Cc1cc(C)n(C(C)CC(=O)NCc2ccccc2C)n1 (stereo not given),.,.,-3.6%[46 µM]
CC(C)(C)NC(=O)COC(=O)c1cc(S(=O)(=O)N2CCCCC2)ccc1N1CCOCC1,-5.0,-6.1,14.9%
O=C(CN1CCN(CC(=O)Nc2ccccc2Cl)CC1)Nc1ccc2c(c1)OCCO2,-0.4,-100.0*,2.1%
Cn1ncc(Cl)c1C(=O)Nc1ccc(Cl)cn1,-13.6,-100.0*,-10.1%
CCOC(=O)c1ccccc1NC(=O)c1c2c(nc3ccccc13)C(=O)N(C1CCCCC1)C2,.,.,21.6%[46 µM]
CCNS(=O)(=O)c1ccc(NC(=O)Cn2cc([N+](=O)[O-])cn2)cc1,.,.,-3.2%[46 µM]
CCc1nnc(NC(=O)CCNC(=O)c2ccccc2Cl)s1,.,.,-17.7%[46 µM]
CC1=C(C(=O)Nc2ccccc2)C(c2cccc(Cl)c2)n2nc(SCC(=O)c3ccc(C)cc3)nc2N1 (stereo not given),.,.,2.1%[46 µM]
CC(C)CC(=O)O/N=C1\C(=O)N(Cc2ccc(Cl)cc2)c2ccc([N+](=O)[O-])cc21,-6.3,13.8,?
O=C(NC1=NCCS1)c1ccc(Cl)c(S(=O)(=O)N2CCOCC2)c1,.,.,11.8%[46 µM]
O=C1c2ccccc2NC2(CCCCC2)N1N=C1CCCCC1,.,-27.3,-4.5%
CC(OC(=O)CN(C)S(=O)(=O)c1ccc(Cl)cc1)C(=O)Nc1ccc(N2CCOCC2)cc1 (stereo not given),1.2,13.1,-0.8%
CC(C)C1C(=O)Nc2ccc(S(=O)(=O)NCCc3ccc(Cl)cc3)cc21 (stereo not given),.,.,-7.0%[46 µM]
CCCCC(=O)Nc1ccc2nc(SCC(=O)N3CCCC3)sc2c1,.,.,6.2%[46 µM]
C=CCn1c(CC#N)nnc1N1CCOCC1,3.1,-103.4*,7.8%
SMILES,IMPase inh,PNC inhibitor,LMNA splice mod
Cc1ccc(NC(=O)c2cc3c(-c4ccccc4)nn(-c4ccccc4)c3s2)cc1,-5.6,.,.
COc1cccc(C2CC(c3c(Cl)cccc3Cl)n3nc(N)nc3N2)c1 (stereo not given),-9.9,?,-8.4%
CC(C)CC(=O)Nc1ccnc(-c2ccncc2)n1,.,.,-14.1%[9.22 µM]
COc1cc(Cl)c(C)cc1NC(=O)c1cc(S(=O)(=O)N2CCCC2)ccc1F,.,.,-12.5%[46 µM]
CCOc1ccc(OCC)c(NS(=O)(=O)c2cc(-c3cnc(C)o3)ccc2OC)c1,.,.,15.0%[46 µM]
CCc1ccc2nc(N3C(=O)C(O)=C(C(=O)c4ccco4)C3c3cccs3)sc2c1 (stereo not given),-12.9,-100.0*,?
COc1ccc(C(=O)/C=C/N(C)C)cc1,-0.9,-80.4*,1.4%
CCC(=O)O[C@@]1(C(=O)SCF)[C@@H](C)C[C@H]2[C@@H]3C[C@@H](F)C4=CC(=O)C=C[C@@]4(C)[C@]3(F)[C@@H](O)C[C@]21C,1.3[20.6 µM],.,?
Cc1cccn2c(=O)c3cc(C(=O)NCCCN4CCOCC4)n(C)c3nc12,7.2,-95.0*,-6.8%
Cc1ccc(NC(=O)CCCN2C(=S)NC(C)(C)CC2C)cc1 (stereo not given),.,.,-23.0%[46 µM]
CC(=O)c1cc(C#N)c(Oc2cc(C)cc(C)c2)nc1C,1.0,-114.3*,1.0%
COc1ccc(C2=NOC(C(=O)NCc3ccc(F)cc3)C2)cc1OC (stereo not given),1.4,-95.7*,?
CC(C)CC1(C)N=C(c2ccccc2)C(=S)N1 (stereo not given),.,.,-17.0%[46 µM]
O=C(CNC(=O)c1ccco1)OCC(=O)c1ccc(Cl)cc1Cl,.,.,11.9%[46 µM]
N#CC(C#N)=C1C=C2C=C(N3CCCCC3)CCC2CC1 (stereo not given),.,-118.2*,?
NC(=O)C1CCN(C(=O)c2ccco2)CC1,-6.2,-80.5*,2.6%
CCCn1c(=O)c2c(nc3n2CCN3c2ccc(C)cc2)n(C)c1=O,.,.,0.4%[46 µM]
Cc1ccc(C)c(-n2nnnc2SCC(=O)NNC(=O)c2ccco2)c1,.,.,-4.5%[46 µM]
CCOC(=O)c1cnc2c(ccc3ccccc32)c1Nc1ccccc1O,7.0,.,.
COc1ccc(C(=O)NNC(=O)c2ccccc2[N+](=O)[O-])cc1,.,-89.4*,-11.8%

# High-throughput results from PubChem BioAssay.
